# Source: article PMC8384837, “Expanding the binding specificity for RNA recognition by a PUF domain”
# Numbering of substitutions follows the chain as printed.
# Experiments:
# Assay in all cases: yeast three-hybrid, YBZ-1, SC-Leu-His + 0.5 mM 3-AT, 4 days
# Details in all cases: tags: N-Gal4 AD-HA kept; label: inside an RPR1-promoter hybrid RNA with tandem MS2 sites; ssRNA
# PUM1 PUF domain R5-KAS = PUM1 PUF domain R5-KAS (Homo sapiens, UniProt Q14671 828-1176, C1007K;R1008A;Q1011S)
# Method in brief: (§1)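 Pumilio-1 PUF domain libraries, randomized (NNK) at the three base-contacting residues of each repeat, were co-expressed with matching RNA elements from a centromeric plasmid in strain YBZ-1 (LexA–MS2 coat fusion, HIS3 reporter). Transformants were plated on SC-Leu (input) and SC-Leu-His + 0.5 mM 3-AT (selection) for four days, and repeat regions were PCR-amplified and Illumina-sequenced. The interaction score is the log2 change in variant frequency from input to selection, with pseudocount 1 where absent.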
# PUM1 PUF domain R4-SNL = PUM1 PUF domain R4-SNL (Homo sapiens, UniProt Q14671 828-1176, N971S;H972N;Q975L)
# Method in brief: as §1
# PUM1 PUF domain R6-CYV = molecular target: T1, PUM1 PUF domain R6-CYV (Homo sapiens, UniProt Q14671 828-1176, N1043C;Q1047V)
# T1 sequence: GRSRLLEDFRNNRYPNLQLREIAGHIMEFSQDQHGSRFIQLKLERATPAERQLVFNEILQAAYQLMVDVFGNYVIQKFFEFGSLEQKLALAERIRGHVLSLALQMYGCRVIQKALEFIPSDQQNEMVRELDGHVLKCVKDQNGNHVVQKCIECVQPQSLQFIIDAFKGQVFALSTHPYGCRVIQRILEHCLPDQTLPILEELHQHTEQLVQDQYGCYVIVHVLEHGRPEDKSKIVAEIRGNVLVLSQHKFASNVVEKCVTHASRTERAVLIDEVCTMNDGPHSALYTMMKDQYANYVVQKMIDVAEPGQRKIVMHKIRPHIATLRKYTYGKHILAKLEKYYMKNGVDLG
# Method in brief: as §1
# PUM1 PUF domain R6-GHS = molecular target: T2, PUM1 PUF domain R6-GHS (Homo sapiens, UniProt Q14671 828-1176, N1043G;Y1044H;Q1047S)
# T2 sequence: T1 sequence with C216G, Y217H, V220S
# Method in brief: as §1
# PUM1 PUF domain R1-NWS = PUM1 PUF domain R1-NWS (Homo sapiens, UniProt Q14671 828-1176, S863N;R864W;Q867S)
# Method in brief: as §1
# PUM1 PUF domain R1-QVK = PUM1 PUF domain R1-QVK (Homo sapiens, UniProt Q14671 828-1176, S863Q;R864V;Q867K)
# Method in brief: as §1
# PUM1 PUF domain R8-VYK = PUM1 PUF domain R8-VYK (Homo sapiens, UniProt Q14671 828-1176, N1122V;Q1126K)
# Method in brief: as §1
# PUM1 PUF domain R3-ARA = PUM1 PUF domain R3-ARA (Homo sapiens, UniProt Q14671 828-1176, C935A;Q939A)
# Method in brief: as §1
# PUM1 PUF domain R4-EYM = PUM1 PUF domain R4-EYM (Homo sapiens, UniProt Q14671 828-1176, N971E;H972Y;Q975M)
# Method in brief: as §1
sequence,measurement,setting,value
GGCUAGAACUAGUGGAUCCCCCGGCGCCCGGCGGCUCGAGCCCGGGUAAGUGUCAAUAGUCUGCAUGCCGCCGGGCGCCAUGCCUGCAGGUCGACUCUAGAAAACAUG,binding signal,PUM1 PUF domain R5-KAS,3.47 log2 enrichment (interaction score)
GGCUAGAACUAGUGGAUCCCCCGGCGCCCGGCGGCUCGAGCCCGGGUAAGUGUAUAUAGUCUGCAUGCCGCCGGGCGCCAUGCCUGCAGGUCGACUCUAGAAAACAUG,binding signal,PUM1 PUF domain R4-SNL,4.22 log2 enrichment (interaction score)
GGCUAGAACUAGUGGAUCCCCCGGCGCCCGGCGGCUCGAGCCCGGGUAAGUGAAAAUAGUCUGCAUGCCGCCGGGCGCCAUGCCUGCAGGUCGACUCUAGAAAACAUG,binding signal,PUM1 PUF domain R6-CYV,3.61 log2 enrichment (interaction score)
same,binding signal,PUM1 PUF domain R6-GHS,2.5 log2 enrichment (interaction score)
GGCUAGAACUAGUGGAUCCCCCGGCGCCCGGCGGCUCGAGCCCGGGUAAGUGUAAAUUGUCUGCAUGCCGCCGGGCGCCAUGCCUGCAGGUCGACUCUAGAAAACAUG,binding signal,PUM1 PUF domain R1-NWS,5.3 log2 enrichment (interaction score)
same,binding signal,PUM1 PUF domain R1-QVK,0.46 log2 enrichment (interaction score)
GGCUAGAACUAGUGGAUCCCCCGGCGCCCGGCGGCUCGAGCCCGGGUAAGCGUAAAUAGUCUGCAUGCCGCCGGGCGCCAUGCCUGCAGGUCGACUCUAGAAAACAUG,binding signal,PUM1 PUF domain R8-VYK,4.78 log2 enrichment (interaction score)
GGCUAGAACUAGUGGAUCCCCCGGCGCCCGGCGGCUCGAGCCCGGGUAAGUGUAAUUAGUCUGCAUGCCGCCGGGCGCCAUGCCUGCAGGUCGACUCUAGAAAACAUG,binding signal,PUM1 PUF domain R3-ARA,0.92 log2 enrichment (interaction score)
GGCUAGAACUAGUGGAUCCCCCGGCGCCCGGCGGCUCGAGCCCGGGUAAGUGUUAAUAGUCUGCAUGCCGCCGGGCGCCAUGCCUGCAGGUCGACUCUAGAAAACAUG,binding signal,PUM1 PUF domain R5-KAS,5.33 log2 enrichment (interaction score)
GGCUAGAACUAGUGGAUCCCCCGGCGCCCGGCGGCUCGAGCCCGGGUAAGUGUACAUAGUCUGCAUGCCGCCGGGCGCCAUGCCUGCAGGUCGACUCUAGAAAACAUG,binding signal,PUM1 PUF domain R4-SNL,1.34 log2 enrichment (interaction score)
same,binding signal,PUM1 PUF domain R4-EYM,2.59 log2 enrichment (interaction score)
